ALOX12 inh – ALOX12 (human) lipoxygenase inhibition | P18054 | purified 12hLO, xylenol orange hydroperoxide absorbance | Potency, µM (doses to about 108 µM), for the others: at the top dose activity change, negative = inhibition, hits mostly inhibitors | 580,000 compounds, 1.1% hits | AID 1671190
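Hydroperoxide product was detected by ferrous iron/xylenol orange as the 573 to 405 nm absorbance ratio. Arachidonic acid at 40 uM (final) was turned over for 30 min at room temperature by 150 nM human 12hLO, pH 7.0 Hepes buffer, after 15 min compound preincubation.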
VDR inh – inhibitors of human vitamin D receptor. Potency, µM, without a hit: max response, negative = inhibition, usual class: inhibitors. VDR-SRC2-3 peptide fluorescence polarization, 2 h. 400,000 compounds, 0.93% hits. P11473
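Fluorescence polarization assay of small-molecule disruption of VDR binding to coregulator peptide SRC2-3. Compounds and controls pin-transferred, then read after 2 h incubation at ambient room temperature.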
PLK1 PBD block – PLK1 (human) polo-box domain binding inhibition. P53350. Plk1 PBD binding of FITC phosphopeptide, fluorescence polarization. Potency, µM, for the others: max response, negative = inhibition, actives largely listed as inhibitors. 360,000 compounds, 2.8% hits; also: series mostly up to about 57 µM; nearly all actives have a fitted effect of over 65% in size
Sfp inh – blocks B. subtilis Sfp PPTase activity | Q9F4F7 | Biochemical Sfp PPTase activity, qHTS | Potency, µM, for the others: largest response in the series, negative = inhibition, most hits filed as inhibitors | 310,000 compounds, 3.5% hits;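 also: the enzyme is Sfp with the accession as filed and its product quenches rhodamine fluorescence; 0% = enzyme reaction without inhibitor and -100% = no enzyme wells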
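Sfp 15 nM + cpd, 15 min RT; start w/ rhodamine-CoA 5 uM, BHQ-2-YbbR 12.5 uM (final); 50 mM Hepes pH 7.6, 10 mM MgCl2, 0.01% NP-40, 0.01% BSA; read 525/598 nm at 0 and 30 min.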
The depositor's hits bear a star; ? = inconclusive; / = not tested or not shown; ! = not active in a repeat. In the library only some 4.2% were active in any assay of this set; here they are far more common. Calls follow the shape of the dose curve; as a rule, active = well fitted curve in the direction sought with a large enough effect; inconclusive = small, poorly fitted or top-dose-only effect, or another doubt; inactive = no such curve, though single readings can be large; an effect the other way counts as inactive or inconclusive. Unless noted, % is scaled to controls: 0 for no effect and ±100 for the full control effect; potency is read from the fitted curve at half-maximal effect.

SMILES	ALOX12 inh	VDR inh	PLK1 PBD block	Sfp inh
c1ccc(Oc2nc(-c3ccccn3)nc3ccccc23)cc1	?	19%	-4%	?
Cc1ccc(-c2cc(-c3ccccc3Cl)c(C#N)c(N)n2)o1	7.1µM*	-9%	?	11µM*
Cc1ccc(OCC(=O)Sc2ccc(C)cc2)cc1	-16%	45µM*	6µM*	1%
C=CCn1c(=S)[nH]c2scc(-c3cccs3)c2c1=O	15%	-7%	-11%	11%
Cc1cc([N+](=O)[O-])cc2c1NC(c1ccccn1)C1CC=CC21 (stereo not given)	?	-19%	?	16%
Cc1cc(NS(=O)(=O)c2ccc(Nc3nc(-c4ccc(O)cc4)cs3)cc2)no1	?	-11%	?	-30%
Cc1nn2c3c(cnc2c1-c1ccccc1)C(=O)CC(c1ccco1)C3 (stereo not given)	-8%	13%	1%	89µM*
CC(=O)N(O)CCCCCNC(=O)CCC(=O)N(O)CCCCCNC(=O)CCC(=O)N(O)CCCCCN	?	-9%	?	45µM*!
Cc1ccc(-n2ccnc2SCC(=O)N(CC(C)C)C2CCS(=O)(=O)C2)c(C)c1 (stereo not given)	0%	?	11µM*	0%
O=C(NNC(=O)c1ccccc1O)c1ccc(NS(=O)(=O)c2ccc(F)c(F)c2)cc1	-11%	7%	3%	/
COc1ccccc1NC(=O)CCSc1nnc(-c2ccncc2)o1	-7%	-6%	4%	10%
